Measurements taken from publication PMC5540273 (PLoS ONE, 2017).

Legend:
Details in all cases: concentration: 1 μM, replicates: in singlicate; n = 1
CSNK2A2 = system: CSNK2A2
CTK = system: T1, CTK
T1 construct: gene MATK

DAPK1 = system: DAPK1
DAPK2 = system: DAPK2
DAPK3 = system: DAPK3
DCAMKL1 = system: T2, DCAMKL1
T2 construct: gene DCLK1

DCAMKL2 = system: T3, DCAMKL2
T3 construct: gene DCLK2

DCAMKL3 = system: T4, DCAMKL3
T4 construct: gene DCLK3

DDR1 = system: DDR1
DDR2 = system: DDR2
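Note: KINOMEscan kinase panel screen.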

Row | SMILES | %Inh (CSNK2A2) [%] | %Inh (CTK) [%] | %Inh (DAPK1) [%] | %Inh (DAPK2) [%] | %Inh (DAPK3) [%] | %Inh (DCAMKL1) [%] | %Inh (DCAMKL2) [%] | %Inh (DCAMKL3) [%] | %Inh (DDR1) [%] | %Inh (DDR2) [%]
1 | CN1C(=O)C(Nc2cc(Cl)c(O)c(Cl)c2)=C(c2ccc(Cl)cc2)C1=O [SB-404321] | 0 | 52 | 0 | 0 | 0 | 0 | 0 | 0 | 0 | 10
2 | Nc1ncnc2c1ncn2-c1ccc(Cl)cc1 [AH2635] | 1 | 0 | 0 | 0 | 0 | 10 | 0 | 0 | 0 | 21
3 | O=C(Nc1ccc2c(c1)OCO2)NC1CCN(c2ccnc(NCc3ccc(F)cc3)n2)CC1 [GSK1379859] | 22 | 0 | 22 | 0 | 0 | 14 | 0 | 18 | 9 | 0
4 | CCS(=O)c1ccc(-c2coc3ccc(-c4nnc(C)o4)cc23)cc1 (centres unmarked) | 31 | 0 | 14 | 0 | 0 | 36 | 0 | 0 | 0 | 16
5 | CC(C)(C)c1ccc(C(=O)Nc2cn3cc(-c4ccccc4)ccc3n2)cc1 | 75 | 0 | 9 | 0 | 0 | 33 | 0 | 21 | 4 | 28
6 | Fc1cccc(CSc2nnc(-c3ccc4c(c3)CCO4)o2)c1 | 33 | 11 | 3 | 0 | 0 | 20 | 0 | 0 | 0 | 16
7 | COc1ccc(-n2cnc3c(N)ncnc32)cc1 [SKF-97236] | 3 | 3 | 13 | 1 | 0 | 13 | 0 | 9 | 10 | 0
8 | COc1ccc(-c2cc3c(C)nc(N)nc3n([C@H]3CC[C@H](OCCO)CC3)c2=O)cn1 | 11 | 2 | 11 | 0 | 0 | 0 | 0 | 0 | 0 | 0
9 | Cc1cc(Nc2nc(-c3cccc(C)n3)nc3ccccc23)ccn1 [GW872411] | 5 | 18 | 0 | 0 | 1 | 26 | 0 | 0 | 0 | 0
10 | CCC(=O)c1c(-c2ccccc2)c2cc(Cl)ccc2c(=O)n1Cc1cc(C(=O)NC2CC2)n(C)n1 | 3 | 17 | 14 | 0 | 0 | 12 | 0 | 0 | 26 | 29
11 | COc1cc2nccc(Nc3cccc(Oc4ccccc4)c3)c2cc1OC.Cl [GW284543] | 4 | 10 | 0 | 0 | 0 | 11 | 0 | 23 | 17 | 9
12 | COc1cc(Nc2nccc(N3CCC(NC(=O)C4COc5ccccc5O4)C3)n2)cc(OC)c1OC (centres unmarked) [GSK1379761] | 0 | 0 | 0 | 20 | 11 | 0 | 0 | 0 | 1 | 61
13 | CCC(=O)c1c(-c2ccccc2)c2cc(Cl)ccc2c(=O)n1Cc1ccc(C(=O)O)cc1 | 0 | 0 | 13 | 0 | 0 | 8 | 0 | 0 | 24 | 34
14 | COc1ccc(-c2coc3ccc(-c4nnc(SCc5cccc(C#N)c5)o4)cc23)cc1 | 28 | 0 | 29 | 0 | 0 | 35 | 0 | 0 | 0 | 3
15 | COc1cccc(-n2cnc3c(N)ncnc32)c1 [SKF-97416] | 11 | 48 | 15 | 0 | 3 | 0 | 4 | 0 | 0 | 21
16 | COc1cc(OC)cc(-c2cc3cnc(N)nc3nc2NC(=O)NC(C)(C)C)c1 | 0 | 1 | 0 | 0 | 0 | 0 | 0 | 0 | 68 | 11
17 | CCC(=O)c1c(-c2ccccc2)c2cc(Cl)ccc2c(=O)n1Cc1cc(S(C)(=O)=O)n(CCC(C)(C)O)n1 | 22 | 0 | 16 | 3 | 0 | 15 | 22 | 21 | 14 | 0
18 | Cc1ccc(Oc2ccc(Nc3ncnc4cc[nH]c34)cc2C)cn1 | 13 | 29 | 0 | 0 | 0 | 0 | 0 | 0 | 0 | 0

Row | SMILES | %Inh (CSNK2A2) [%] | %Inh (CTK) [%] | %Inh (DAPK1) [%] | %Inh (DAPK2) [%] | %Inh (DAPK3) [%] | %Inh (DCAMKL1) [%] | %Inh (DCAMKL2) [%] | %Inh (DCAMKL3) [%] | %Inh (DDR1) [%] | %Inh (DDR2) [%]
19 | Cc1ccc(-c2ccc3c(ccc4sc5c(c43)NC[C@@H](C)N=C5N(C)C)n2)cn1 | 0 | 8 | 0 | 0 | 0 | 9 | 0 | 0 | 0 | 0
20 | Cl.c1ccc(Cn2cnc3cc(Nc4ncnc5ccccc45)ccc32)cc1 [GW272142] | 0 | 0 | 0 | 0 | 22 | 4 | 20 | 0 | 5 | 14
21 | Cc1nnc(-c2ccc3ncn(-c4ccc(S(C)=O)cc4)c3c2)o1 (centres unmarked) | 35 | 0 | 26 | 0 | 0 | 37 | 12 | 9 | 0 | 0
22 | Nc1nccc2scc(-c3ccc4c(c3)CCN4C(=O)Cc3ccccc3)c12 [GSK2576924] | 13 | 0 | 12 | 3 | 21 | 16 | 0 | 27 | 43 | 3
23 | FC(F)(F)c1ccc(-c2ncn(CCCN3CCOCC3)c2-c2ccncc2)cc1 [SB-217780] | 5 | 0 | 14 | 5 | 15 | 13 | 35 | 4 | 5 | 0
24 | Nc1ncnc2c1ncn2-c1cccc(F)c1 [SKF-97560] | 0 | 22 | 0 | 0 | 8 | 0 | 11 | 0 | 18 | 30
25 | Cc1nn2c(=O)cc(N3CCOCC3)nc2n1Cc1cccc(Cl)c1Cl [GSK2342769] | 5 | 0 | 27 | 21 | 64 | 0 | 0 | 7 | 25 | 0
26 | CCCNC(=O)Nc1ccc(Oc2ncnc3ccn(C)c23)cc1 | 33 | 35 | 10 | 0 | 0 | 35 | 0 | 0 | 0 | 8
27 | Cc1nc(N(C)[C@H]2CN(C(=O)CC#N)CC[C@H]2C)c2cc[nH]c2n1 | 6 | 19 | 0 | 13 | 0 | 6 | 0 | 63 | 28 | 2
28 | Cc1nnc(-c2ccc(C)c(-c3ccc(C(=O)O)cc3)c2)o1 [GW608005] | 8 | 0 | 0 | 0 | 0 | 0 | 0 | 0 | 7 | 1
29 | Cc1cccc(-c2nc(Nc3ccc4c(cnn4C)c3)c3ccccc3n2)n1 [GW876731] | 0 | 4 | 0 | 0 | 14 | 0 | 11 | 0 | 3 | 1
30 | COc1cc2nccc(Nc3ccc(OCc4ccc(NC(C)=O)cc4)cc3)c2cc1OC.Cl [GW440135] | 0 | 20 | 0 | 10 | 1 | 4 | 0 | 0 | 0 | 45
31 | CCCC(=O)Nc1n[nH]c2ncc(-c3cccc4ccccc34)cc12 [SB-642057] | 0 | 0 | 20 | 0 | 24 | 18 | 0 | 11 | 3 | 0
32 | O=C(Nc1n[nH]c2nc(-c3ccccc3)c(Cl)cc12)C1CC1 [SB-734909] | 34 | 27 | 9 | 0 | 0 | 16 | 18 | 8 | 17 | 18
33 | CCc1nc(-c2cccc(C)c2)c(-c2ccncc2)s1 | 0 | 0 | 11 | 0 | 9 | 30 | 2 | 4 | 30 | 17
34 | CCC(=O)c1c(-c2ccccc2)c2cc(Cl)ccc2c(=O)n1Cc1cc(S(C)(=O)=O)n(CC(F)F)n1 | 0 | 0 | 0 | 0 | 0 | 19 | 0 | 1 | 18 | 10
35 | C[C@@H]1CC[C@H](C(=O)NC2CCCCC2)CN1c1cc(-c2ccc3c(N)n[nH]c3c2)nc(N)n1 [GSK2291363] | 0 | 0 | 18 | 47 | 35 | 14 | 24 | 0 | 0 | 3
